“And” between values parts separate entries of the source, which are not always exact repeats. Identical values can stand only once. Records with an inconclusive call do not appear. Where a call stands in place of a potency, no number is given. Unmarked numbers belong to inactive results. The source made the active and inactive calls. Unless noted, the call rests on the fitted dose curve; in most records, active means well fitted curve in the direction sought with a large enough effect; inconclusive means small, poorly fitted or top-dose-only effect, or another doubt; inactive means no such curve, though single readings can be large; an effect the other way counts as inactive or inconclusive.
Columns and labels:
[1] = biological target: Cellular tumor antigen p53 (Homo sapiens) (UniProt P04637); experiment: Primary qHTS for small molecule compounds that upregulate eGFP-tagged delta133p53alpha (in N-terminal) cells. (AID 2060322); settings: NCI-H358 eGFP-delta133p53alpha fluorescence, 24 h; activation: hits give high values; further: nearly all actives have a fitted effect of over 75% in size; further: potency means the concentration at half of the fitted maximal effect;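 on activation: cells pre-induced with doxycycline then dosed without doxycycline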
Sequence of Cellular tumor antigen p53 (Homo sapiens) (P04637 whole entry, looked up): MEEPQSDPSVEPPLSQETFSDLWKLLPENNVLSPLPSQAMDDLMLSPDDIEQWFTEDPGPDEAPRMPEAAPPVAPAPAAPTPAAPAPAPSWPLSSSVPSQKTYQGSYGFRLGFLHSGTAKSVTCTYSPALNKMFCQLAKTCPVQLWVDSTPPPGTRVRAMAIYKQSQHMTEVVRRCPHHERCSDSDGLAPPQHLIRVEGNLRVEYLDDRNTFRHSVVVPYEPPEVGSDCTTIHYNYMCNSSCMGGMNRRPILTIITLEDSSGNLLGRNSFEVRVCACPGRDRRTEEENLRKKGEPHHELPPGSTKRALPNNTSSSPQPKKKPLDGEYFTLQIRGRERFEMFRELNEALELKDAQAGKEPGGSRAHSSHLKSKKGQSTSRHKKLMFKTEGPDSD
Outline: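 NCI-H358 cells pre-induced 24 h with 10 ng/ml doxycycline for eGFP-delta133p53alpha, plated dox-free and exposed 24 h at 37C to titrated compounds. Fixed, Hoechst-stained; gated GFP peak intensity by laser scanning cytometry, normalized to DMSO (0%) and 57.5 uM 5-azacytidine (100%).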

[2] = biological target: Cellular tumor antigen p53 (Homo sapiens) (UniProt P04637); experiment: Primary qHTS for small molecule compounds that upregulate eGFP-tagged delta133p53alpha (in C-terminal) cells. (AID 2060324); settings: NCI-H358 delta133p53alpha-eGFP (C-terminal tag), GFP fluorescence imaging, 24 h; series mostly up to 57.5 µM; further: potency means the concentration at half of the fitted maximal effect
Outline: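 Readout: filtered GFP peak intensity of gated cells (laser scanning cytometer), normalized plate-wise to intraplate controls, DMSO wells = 0% activity. Cells: NCI-H358 D133p53a-eGFP, dox 100 ng/ml 24 h beforehand, then compound 24 h, 37 °C.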

[3] = biological target: Aldehyde dehydrogenase, mitochondrial (Homo sapiens) (UniProt P05091); experiment: qHTS for Inhibitors of the Aldehyde Dehydrogenase Family (ALDH2) Validation screens (AID 2061302; active means well fitted inhibition curve with a large enough effect; title and protocol of this record describe different tests; further: potency means the concentration at half of the fitted maximal effect); settings: ALDH inhibition qHTS; series mostly up to 42.6 µM
[4] = biological target: Retinaldehyde dehydrogenase 3 (Homo sapiens) (UniProt P47895); experiment: qHTS for Inhibitors of the Aldehyde Dehydrogenase Family (ALDH1A3) Validation screen (AID 2061312); settings: ALDH1A3 enzyme inhibition qHTS validation, fluorescence; series mostly up to 84.7 µM; further: nearly all actives have a fitted effect of over 45% in size
[5] = BET inhibitor-based combinations targeting novel dependencies in MECOM-rearranged (r) AML: OCI-AML3 cell line (AID 2202232); settings: CellTiter-Glo luminescence, 48 h; Potency: OCI-AML3 viability; series mostly up to 46 µM; further: nearly all actives have a fitted effect of over 35% in size; further: potency means the concentration at half of the fitted maximal effect
Outline: (§1)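 500 cells/well; 11-pt dose curve; 48 h, standard incubator; CellTiter-Glo luminescence after 15 min RT; DMSO/empty-well normalization; AUC plus Z-AUC (mean-centered within each line).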

[6] = BET inhibitor-based combinations targeting novel dependencies in MECOM-rearranged (r) AML: MV-4-11 cell line (AID 2202233); settings: MV-4-11 AML viability, CellTiter-Glo luminescence, 48 h; series mostly up to 46 µM; further: nearly all actives have a fitted effect of over 45% in size; further: potency means the concentration at half of the fitted maximal effect
Outline: (§2)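 Cells were plated at 500 per well and exposed to each drug across an 11-point dose range for 48 hr at standard incubator conditions. Viability was read by CellTiter-Glo luminescence, and activity was expressed as AUC and per-cell-line Z-transformed AUC.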

[7] = BET inhibitor-based combinations targeting novel dependencies in MECOM-rearranged (r) AML: UCSD-AML1 cell line (AID 2202235); settings: UCSD-AML1 AML cells viability, CellTiter-Glo, 48 h; series mostly up to 46 µM; further: nearly all actives have a fitted effect of over 40% in size; further: potency means the concentration at half of the fitted maximal effect
Outline: as §2

[8] = BET inhibitor-based combinations targeting novel dependencies in MECOM-rearranged (r) AML: AML-194 cell line (AID 2202237; further: nearly all actives have a fitted effect of over 40% in size; further: potency means the concentration at half of the fitted maximal effect); settings: AML-194 (MECOM-r AML) viability, CellTiter-Glo, 48 h; series mostly up to 46 µM
Outline: as §1

[9] = BET inhibitor-based combinations targeting novel dependencies in MECOM-rearranged (r) AML: SET-2 cell line (AID 2202231); settings: SET-2 AML cells viability, CellTiter-Glo luminescence, 48 h; viability: hits give low values, concentration not given here; further: nearly all actives have a fitted effect of over 35% in size; further: potency means the concentration at half of the fitted maximal effect
Outline: as §1

[10] = BET inhibitor-based combinations targeting novel dependencies in MECOM-rearranged (r) AML: HNT-34 cell line (AID 2202234); settings: HNT-34 AML viability, CellTiter-Glo luminescence, 48 h; series mostly up to 46 µM; further: nearly all actives have a fitted effect of over 35% in size; further: potency means the concentration at half of the fitted maximal effect
Outline: as §2

[11] = BET inhibitor-based combinations targeting novel dependencies in MECOM-rearranged (r) AML: AML-191 cell line (AID 2202236; further: nearly all actives have a fitted effect of over 35% in size; further: potency means the concentration at half of the fitted maximal effect); settings: AML-191 viability, CellTiter-Glo luminescence, 48 h; series mostly up to 46 µM
Outline: as §1

[12] = biological target: Aldehyde dehydrogenase 1A1 (Homo sapiens) (UniProt P00352); experiment: qHTS for Inhibitors of the Aldehyde Dehydrogenase Family (ALDH1A1) Confirmatory screens (AID 2061316); settings: ALDH inhibition qHTS; series mostly up to 47.3 µM; further: nearly all actives have a fitted effect of over 65% in size; further: potency means the concentration at half of the fitted maximal effect

Compound: O=C(c1ccc(OCCN2CCCCC2)cc1)c1c(-c2ccc(O)cc2)sc2cc(O)ccc12
- activation [1]: 20.9% and -56%
- Potency [2]: inactive
- Potency [3]: inactive
- Potency [4]: inactive
- Potency [5]: 11.8 µM (active)
- Potency [6]: 18.6 µM (active)
- Potency [7]: inactive
- Potency [8]: 20.9 µM (active)

Compound: O=c1c(O)c(-c2ccc(O)cc2O)oc2cc(O)cc(O)c12
- activation [1]: 15.3% and -27.9%
- Potency [2]: inactive
- Potency [3]: inactive
- Potency [4]: inactive
- viability [9]: 122%
- Potency [5]: inactive
- Potency [6]: inactive
- Potency [10]: inactive
- Potency [11]: inactive
- Potency [8]: inactive

Compound: COc1cccc(-c2cc(=O)c3ccccc3o2)c1N
- activation [1]: 10.5% and -44.6%
- Potency [2]: inactive
- Potency [3]: inactive
- Potency [4]: inactive
- viability [9]: 100%
- Potency [5]: 5.25 µM (active)
- Potency [6]: 20.9 µM (active)
- Potency [7]: inactive
- Potency [11]: 14.8 µM (active)

Compound: O=c1[nH]cc(F)c(=O)[nH]1
- activation [1]: -32.6% and 6.33%
- Potency [2]: inactive
- Potency [3]: inactive
- Potency [4]: inactive
- Potency [9]: 10.5 µM (active)
- Potency [6]: 6.61 µM (active)

Compound: Clc1ccc(C(c2ccc(Cl)cc2)n2cc[n+](CC(OCc3ccc(Cl)cc3Cl)c3ccc(Cl)cc3Cl)c2)cc1 (centres undefined)
- activation [1]: 29.4%
- Potency [2]: inactive
- Potency [3]: inactive
- Potency [4]: inactive
- Potency [5]: 5.9 µM (active)
- Potency [6]: 8.33 µM (active)
- Potency [10]: 9.34 µM (active)
- Potency [11]: 18.6 µM (active)
- Potency [8]: 26.3 µM (active)

Compound: O=C1N(c2ccccc2)c2ccccc2C1(Cc1ccncc1)Cc1ccncc1
- activation [1]: 10.9% and -8.78% and -29%
- Potency [2]: inactive
- Potency [3]: inactive
- Potency [4]: inactive
- viability [9]: 104%
- Potency [5]: inactive
- Potency [6]: inactive
- Potency [7]: inactive
- Potency [11]: inactive
- Potency [8]: inactive

Compound: O=c1cc(N2CCOCC2)oc2c(-c3ccccc3)cccc12
- activation [1]: 3.72% and -10.8%
- Potency [2]: inactive
- Potency [3]: inactive
- Potency [6]: 13.2 µM (active)

Compound: Cc1c(OCC(F)(F)F)ccnc1CS(=O)c1nc2ccccc2[nH]1 (centres undefined)
- activation [1]: 8.47% and 28.3%
- Potency [2]: inactive
- Potency [3]: inactive
- Potency [10]: inactive
- Potency [7]: inactive
- Potency [11]: inactive
- Potency [8]: inactive

Compound: Cc1cccc(-c2[nH]ncc2-c2ccc3ncccc3n2)n1
- activation [1]: 39.6% and -70.9%
- Potency [2]: inactive
- Potency [3]: inactive
- Potency [4]: inactive
- Potency [5]: inactive
- Potency [6]: inactive
- Potency [11]: inactive
- Potency [8]: inactive

Compound: NCCc1cnc[nH]1
- activation [1]: -5.21% and -25.1% and -31.8%
- Potency [2]: inactive
- Potency [3]: inactive
- viability [9]: 93.4%
- Potency [5]: inactive
- Potency [6]: 8.33 µM (active)
- Potency [10]: inactive
- Potency [7]: inactive
- Potency [11]: inactive

Compound: COc1ccccc1N1CCN(CC(O)COc2cccc3ccccc23)CC1 (centres undefined)
- activation [1]: 17.1% and 24.3% and -36.9%
- Potency [2]: inactive
- Potency [3]: inactive
- Potency [9]: 13.2 µM (active)
- Potency [6]: 14.8 µM (active)
- Potency [7]: 5.25 µM (active)
- Potency [11]: 9.34 µM (active)
- Potency [8]: inactive

Compound: O=C1NC(c2cccc([N+](=O)[O-])c2)=CCN1c1ccccc1O
- activation [1]: 5.67% and -12.4%
- Potency [2]: inactive
- Potency [3]: inactive
- Potency [12]: inactive

Compound: Nc1nc(N)c2nc(CNc3ccc(C(=O)NC(CCC(=O)O)C(=O)O)cc3)cnc2n1 (centres undefined)
- activation [1]: 25.1% and -8.03%
- Potency [2]: inactive
- Potency [3]: inactive
- viability [9]: 90.9%
- Potency [5]: inactive
- Potency [6]: inactive
- Potency [10]: inactive
- Potency [11]: inactive
- Potency [8]: inactive

Compound: Cc1ccc(S(=O)(=O)N[C@@H](Cc2ccccc2)C(=O)CCl)cc1
- Potency [1]: 24.3 µM (active)
- Potency [2]: 26.9 µM (active)
- Potency [3]: inactive
- Potency [12]: 0.565 µM (active)
- Potency [5]: 16.6 µM (active)
- Potency [6]: 13.2 µM (active)
- Potency [10]: 13.2 µM (active)
- Potency [11]: 20.9 µM (active)
- Potency [8]: 23.5 µM (active)

Compound: CC[N+](CC)(CC)CCOc1cccc(OCC[N+](CC)(CC)CC)c1OCC[N+](CC)(CC)CC
- activation [1]: -9.51% and 5.08% and -25.7%
- Potency [2]: inactive
- Potency [3]: inactive
- viability [9]: 113%
- Potency [5]: inactive
- Potency [6]: inactive
- Potency [10]: inactive
- Potency [7]: inactive
- Potency [11]: inactive
- Potency [8]: inactive

Compound: C[C@H](Cc1ccc(O)c(O)c1)[C@@H](C)Cc1ccc(O)c(O)c1
- activation [1]: 8.19%
- Potency [2]: inactive
- Potency [3]: 15.8 µM (active)
- Potency [5]: 3.32 µM (active)
- Potency [6]: 2.95 µM (active)
- Potency [10]: 8.33 µM (active)
- Potency [11]: 11.8 µM (active)

Compound: Clc1ccc2nsnc2c1NC1=NCCN1
- activation [1]: 17.5% and 19.5%
- Potency [2]: inactive
- Potency [3]: inactive
- viability [9]: 111%
- Potency [5]: inactive
- Potency [10]: inactive
- Potency [11]: inactive
